Assay results taken from PubChem BioAssay (EPA / NIEHS).
Values joined by “and” are separate entries in the source; they are usually repeats but may differ in a detail not shown here. Equal entries are not always repeated. Results filed as inconclusive are left out. Active and inactive are the calls of the source. How the source made its calls: active means hit-call score of the fitted dose curve at least 0.9, where 1 is the maximum; inconclusive means response in the unintended direction; inactive means score below 0.9.

system: rat CYP2B1, gene 24300; assay: NVS_ADME_rCYP2B1: NovaScreen (NVS) CYP450-related Enzyme Activity (ADME) Assay for rat CYP2B1 (AID 2283117)
How it was run: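 Cell-free fluorescence enzyme assay, recombinant rat CYP2B1, 0.75 h after dosing. Single-concentration duplicates at 10 uM preceded concentration series (max 20 uM) for actives; acetonitrile as negative-control baseline.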

| Compound | AC50 | outcome |
| --- | --- | --- |
| COP(=S)(OC)SCn1nnc2ccccc2c1=O | 3.35 µM (active) | – |
| COP(=S)(OC)Oc1ccc([N+](=O)[O-])c(C)c1 | 1.17 µM (active) | – |
| CCNC(=O)NC(=O)C(C#N)=NOC | – | inactive |
| CC(C)(C)C(=O)C(Oc1ccc(Cl)cc1)n1cncn1 (stereo not given) | 549 nM (active) and 1.69 µM (active) | – |
| CCCCC(C#N)(Cn1cncn1)c1ccc(Cl)cc1 (stereo not given) | 1.64 µM (active) | – |
| CCCN(CC)CC1COC2(CCC(C(C)(C)C)CC2)O1 (stereo not given) | – | inactive |
| N#Cc1c(Cl)cccc1Cl | – | inactive |
| CC1(C)CCC(=Cc2ccc(Cl)cc2)C1(O)Cn1cncn1 (stereo not given) | 1.84 µM (active) | – |
| CCCCC(O)(Cn1cncn1)c1ccc(Cl)cc1Cl (stereo not given) | 0.0547 µM (active) | – |
| CC(C)C1(C)N=C(c2ncccc2C(=O)O)NC1=O (stereo not given) | – | inactive |
| CCNP(=S)(OC)O/C(C)=C/C(=O)OC(C)C (stereo not given) | 1.45 µM (active) | – |

target: rat CYP2C11, Cyp2c11 (gene 29277) (UniProt P08683); assay: NVS_ADME_rCYP2C11: NovaScreen (NVS) CYP450-related Enzyme Activity (ADME) Assay for rat CYP2C11 (AID 2283118)
Sequence (P08683 whole entry, looked up): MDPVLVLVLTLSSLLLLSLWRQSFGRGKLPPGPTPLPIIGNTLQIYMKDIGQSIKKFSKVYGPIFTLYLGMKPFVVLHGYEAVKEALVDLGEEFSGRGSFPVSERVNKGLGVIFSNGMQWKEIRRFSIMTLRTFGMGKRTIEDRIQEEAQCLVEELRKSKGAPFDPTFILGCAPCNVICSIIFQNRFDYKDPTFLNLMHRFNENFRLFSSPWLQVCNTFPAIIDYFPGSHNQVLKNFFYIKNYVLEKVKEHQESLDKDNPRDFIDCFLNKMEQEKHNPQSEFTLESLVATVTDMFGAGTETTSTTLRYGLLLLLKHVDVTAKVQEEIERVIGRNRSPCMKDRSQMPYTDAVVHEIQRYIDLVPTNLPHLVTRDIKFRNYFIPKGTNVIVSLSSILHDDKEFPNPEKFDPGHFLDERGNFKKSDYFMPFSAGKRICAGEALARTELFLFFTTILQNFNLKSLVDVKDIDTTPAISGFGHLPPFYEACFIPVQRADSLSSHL
How it was run: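 Screened first at 10 uM in duplicate, hits followed by concentration-response. Recombinant rat enzyme activity monitored by fluorescence 0.33 h post-dosing, normalised to acetonitrile negative control.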

| Compound | AC50 | outcome |
| --- | --- | --- |
| COP(=S)(OC)SCn1nnc2ccccc2c1=O | 0.419 µM (active) | – |
| CC(C)N1C(=O)N(c2ccccc2)CSC1=NC(C)(C)C | 3.97 µM (active) | – |
| COP(=S)(OC)Oc1ccc([N+](=O)[O-])c(C)c1 | 0.392 µM (active) | – |
| CC(C)(C)C(=O)C(Oc1ccc(Cl)cc1)n1cncn1 (stereo not given) | 4.29 µM (active) | – |
| CO/N=C(/C1=NOCCO1)c1ccccc1Oc1ncnc(Oc2ccccc2Cl)c1F | 0.779 µM (active) | – |
| CCCCC(C#N)(Cn1cncn1)c1ccc(Cl)cc1 (stereo not given) | 2.39 µM (active) | – |
| CCOc1cc(C(C)(C)C)ccc1C1COC(c2c(F)cccc2F)=N1 (stereo not given) | 10 µM (active) | – |
| CCN(CC)C(=O)C(C)Oc1cccc2ccccc12 (stereo not given) | 0.951 µM (active) | – |
| COc1ccc(-c2ccccc2)cc1NNC(=O)OC(C)C | – | inactive |
| CC1(C)CCC(=Cc2ccc(Cl)cc2)C1(O)Cn1cncn1 (stereo not given) | 0.384 µM (active) | – |
| CCCCC(O)(Cn1cncn1)c1ccc(Cl)cc1Cl (stereo not given) | 1.85 µM (active) | – |
| CCNP(=S)(OC)O/C(C)=C/C(=O)OC(C)C (stereo not given) | 1.24 µM (active) | – |

target: rat CYP2C12, Cyp2c12 (gene 25011) (UniProt P11510); assay: NVS_ADME_rCYP2C12: NovaScreen (NVS) CYP450-related Enzyme Activity (ADME) Assay for rat CYP2C12 (AID 2283119)
Sequence (P11510 whole entry, looked up): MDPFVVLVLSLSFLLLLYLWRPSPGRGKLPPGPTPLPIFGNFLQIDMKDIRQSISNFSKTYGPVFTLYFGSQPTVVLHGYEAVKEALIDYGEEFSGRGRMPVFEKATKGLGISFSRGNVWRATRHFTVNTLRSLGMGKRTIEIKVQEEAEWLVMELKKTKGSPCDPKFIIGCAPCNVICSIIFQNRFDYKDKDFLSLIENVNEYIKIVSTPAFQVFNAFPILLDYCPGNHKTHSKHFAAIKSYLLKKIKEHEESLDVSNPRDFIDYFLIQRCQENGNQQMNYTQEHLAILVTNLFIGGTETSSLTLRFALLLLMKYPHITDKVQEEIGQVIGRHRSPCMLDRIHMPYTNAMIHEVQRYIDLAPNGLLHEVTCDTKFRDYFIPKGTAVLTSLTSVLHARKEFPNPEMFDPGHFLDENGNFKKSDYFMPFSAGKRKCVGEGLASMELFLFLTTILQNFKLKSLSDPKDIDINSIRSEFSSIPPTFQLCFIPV
Method: NVS_ADME_rCYP2C12 is a biochemical, single-readout assay that uses extracted gene-proteins in a cell-free assay. Measurements were taken 0.5 hour after chemical dosing in a 96-well plate.NVS_ADME_rCYP2C12 is one of one assay component(s) measured or calculated from the NVS_ADME_rCYP2C12 assay. It is designed to make measurements of enzyme activity, a form of enzyme reporter, as detected with fluorescence intensity signals by Fluorescence technology.Data from the assay component NVS_ADME_rCYP2C12 was analyzed into 1 assay endpoint. This assay endpoint, NVS_ADME_rCYP2C12, was analyzed in the positive analysis fitting direction relative to Acetonitrile as the negative control and baseline of activity. Using a type of enzyme reporter, loss-of-signal activity can be used to understand changes in the enzymatic activity as they relate to the gene Cyp2c12. Furthermore, this assay endpoint can be referred to as a primary readout, because this assay has produced multiple assay endpoints where this one serves a enzymatic activity function. To generalize the intended target to other relatable targets, this assay endpoint is annotated to the cyp intended target family, where the subfamily is xenobiotic metabolism.
Binding assays used specific radioligands (tritiated, iodinated) with non-radioactive competitive displacement ligands in agonist or antagonist protocols (as indicated) and various reference compounds and inhibitors to titrate specific binding to receptors and transporters. Most enzyme assays (CYPs, kinases, phosphatases, proteases, HDACs) used recombinant protein and specific substrates (fluorescence mostly, some colorimetric and radioactive) and inhibitors, followed by a biochemical separation of substrate and product. All assays for the biochemical HTS were initially run in duplicate at a single concentration (10 uM for CYP450 assays and 25 uM for all others). […] Each assay was run with positive and negative controls, and concurrent controls on every plate. The follow-up (secondary) screen tested active chemical-pairs in concentration series, as well as a few additional assays not tested in the primary screen, some selected negative inactives, and several cases re-run in the concentration series for confirmatory purposes.

| Compound | AC50 | outcome |
| --- | --- | --- |
| COP(=S)(OC)Oc1ccc([N+](=O)[O-])c(C)c1 | 8.05 µM (active) | – |
| C=CCOC(=O)C(C)(C)OC(=O)c1cc(-n2c(=O)cc(C(F)(F)F)n(C)c2=O)ccc1Cl | – | inactive |
| O=C1C2CC=CCC2C(=O)N1SC(Cl)(Cl)Cl (stereo not given) | – | inactive |
| CCCCC(C#N)(Cn1cncn1)c1ccc(Cl)cc1 (stereo not given) | 4.51 µM (active) | – |
| CCCCC(O)(Cn1cncn1)c1ccc(Cl)cc1Cl (stereo not given) | 1.58 µM (active) | – |
| CCNP(=S)(OC)O/C(C)=C/C(=O)OC(C)C (stereo not given) | 10 µM (active) | – |
| COC(=O)N(C(=O)N1CO[C@@]2(C(=O)OC)Cc3cc(Cl)ccc3C2=N1)c1ccc(OC(F)(F)F)cc1 | 0.332 µM (active) | – |
